Laboratory results: PubChem BioAssay (EPA / NIEHS)
Activity calls are given as the source filed them. The calls were made as follows: active = hit-call score of the fitted dose curve at least 0.9, where 1 is the maximum; inactive = score below 0.9.

read-out: Plasminogen activator inhibitor-1 (PAI1), SERPINE1 (gene 5054); test: BSK_MyoF_PAI1: BioMAP Diversity Plus: MyoF Assay for Plasminogen activator inhibitor-1 (PAI1) Biomarker Activity (AID 2284256); details: primary human lung fibroblasts
Procedure: BSK_MyoF is a cell-based, multiplexed-readout assay that uses lung fibroblasts, […], with measurements taken at 24 hours after chemical dosing in a microplate: 96-well plate.BSK_MyoF_PAI1 is an assay component measured in the BSK_MyoF assay. It measures PAI-1 antibody related to regulation of gene expression using ELISA technology.Data from the assay component BSK_MyoF_PAI1 was analyzed at the endpoint, BSK_MyoF_PAI1, in the positive analysis fitting direction relative to DMSO as the negative control and baseline of activity. Using a type of binding reporter, gain or loss-of-signal activity can be used to understand protein changes. To generalize the intended target to other relatable targets, this assay endpoint is annotated to the 'cytokine' intended target family, where the subfamily is 'plasmogen activator inhibitor'.
The levels of cell surface (or secreted, indicated by the prefix "s") biomarker endpoints were measured by ELISA. Overt cytotoxicity to cells in confluent adherent cultures (all systems other than the BT system) was assessed by measuring total protein levels using sulforhodamine B (SRB) staining in parallel cultures at the time of biomarker measurements, indicated as SRB endpoints. For proliferation assays for adherent cell types, individual cell types are cultured at sub-confluence and relative cell numbers quantified by SRB staining at time points optimized for each system (48 h: 3C and CASM3C systems; 72 h: BT and HDF3CGF systems; 96 h: SAg system). SRB was performed by staining cells with 0.1% SRB after fixation with 10% TCA and reading wells at 560 nm.Viability and proliferation of PBMC (T cells) was quantified by Alamar Blue reduction for the SAg and BT systems. For PBMC viability (referred to as PBMC Cytotoxicity within the assay endpoint names), cells were plated (75,000/well in a 96-well plate) and then chemical samples added for 1 h before addition of activators, SEB and TSST-1 (20 ng/mL final concentration each). Cells were incubated for 90 h. Then, Alamar Blue (20 uL/well) (Invitrogen, Cat DAL1100) was added for 6 h, and the plates were read with a fluorescence microplate reader at 546/580 nm (excitation/emission). For PBMC proliferation, cells were plated and activated as above but incubated for only 16 h prior to addition of Alamar Blue. Plates were read after 6 h.

Compound | AC50 | outcome
c1ccc(CCc2ccccc2)cc1 | 35.2 µM (active) | 
CCCCCC(C=O)=Cc1ccccc1 |  | inactive
CC(C)(N=C=O)c1cccc(C(C)(C)N=C=O)c1 |  | inactive
CC(=O)Nc1ccc(C(=O)CCl)cc1 | 13.7 µM (active) | 
CSCCC=O |  | inactive
COc1cc(Cl)c(OC)cc1N |  | inactive
C=C(C)C(=O)OCCOCCOCCOC(=O)C(=C)C |  | inactive
IC(I)I |  | inactive
CCCCOC(=O)CCCCCCCC(=O)OCCCC |  | inactive
CCN(CC)C(=O)N(CC)CC |  | inactive
c1ccc2cc(Nc3ccc(Nc4ccc5ccccc5c4)cc3)ccc2c1 |  | inactive
CN(C)C(=O)Nc1ccc(Oc2ccc(Cl)cc2)cc1 | 0.016 µM (active) | 
CC=Cc1ccc(OCC)c(O)c1 |  | inactive
CS(=O)(=O)c1ccc(C2=C(c3ccccc3)C(=O)OC2)cc1 | 0.0082 µM (active) | 
C=C(C)C(=O)OCCOCCOCCOCCOC(=O)C(=C)C |  | inactive
O=C1OC2(c3ccccc31)c1ccc(O)c(Br)c1Oc1c2ccc(O)c1Br | 9.25 µM (active) | 
c1ccc(Oc2ccccc2)cc1 |  | inactive
CN(c1nccc(=O)[nH]1)C1CCN(c2nc3ccccc3n2Cc2ccc(F)cc2)CC1 |  | inactive
CN(C)C(=S)SC(=S)N(C)C | 3.95 µM (active) | 

Compound | AC50 | outcome
Oc1c(Cl)cc(Cl)c(Cl)c1Cc1c(O)c(Cl)cc(Cl)c1Cl | 0.83 µM (active) | 
CCCCN(CCCC)C(=O)N(CCCC)CCCC | 10.7 µM (active) | 
CC(=O)C1(C)CC2=C(CCCC2(C)C)CC1C (stereo not drawn) | 11.2 µM (active) | 
CCC(C)c1cc([N+](=O)[O-])cc([N+](=O)[O-])c1OC(=O)OC(C)C (stereo not drawn) | 11.7 µM (active) | 
CC(C)(C)CC(C)(C)c1ccc(OCCOCC[N+](C)(C)Cc2ccccc2)cc1 | 5 µM (active) | 
Clc1cc(Cl)c(-c2c(Cl)c(Cl)cc(Cl)c2Cl)cc1Cl | 4.46 µM (active) | 
O=C1OC[C@H](Cc2cccc(O)c2)[C@H]1Cc1cccc(O)c1 |  | inactive
CCCCCCCCCCCCCCCC(=O)OC/C=C(C)/C=C/C=C(C)/C=C/C1=C(C)CCCC1(C)C |  | inactive
CC1(C)C2=CCCC(C)(C)[C@]23CC[C@H]1C3 | 35.3 µM (active) | 
C=C(C)C(=O)OCC(CC)(COC(=O)C(=C)C)COC(=O)C(=C)C | 13 µM (active) | 
C=C(C)[C@H]1CC=C(C)C(=O)C1 |  | inactive
CC(C=O)Cc1ccc(C(C)(C)C)cc1 (stereo not drawn) |  | inactive
Cc1cc(CCC(=O)OCCOCCOCCOC(=O)CCc2cc(C)c(O)c(C(C)(C)C)c2)cc(C(C)(C)C)c1O |  | inactive
C1=CC2C3C=CC(C3)C2C1 (stereo not drawn) |  | inactive
O=C1c2ccccc2C(=O)c2c(O)ccc(O)c21 |  | inactive
COc1ccc(OC)c(N=Nc2c(O)ccc3ccccc23)c1 |  | inactive
CC(=O)c1c(C)c([N+](=O)[O-])c(C(C)(C)C)c([N+](=O)[O-])c1C |  | inactive
COc1ccc(CCN2CCC(Nc3nc4ccccc4n3Cc3ccc(F)cc3)CC2)cc1 |  | inactive
C[C@@H]1CCN(C(=O)[C@H](CCCN=C(N)N)NS(=O)(=O)c2cccc3c2NC[C@H](C)C3)[C@@H](C(=O)O)C1 |  | inactive
